Test systems include HCT-15 colon; HT29 colon; SNB-75 CNS; SNB-19 CNS; U251 CNS; PC-3 prostate; SK-MEL-5 melanoma; UACC-62 melanoma; LOX IMVI melanoma; SK-MEL-28 melanoma; SK-MEL-2 melanoma; EKVX NSCLC; SN12C renal; UO-31 renal; TK-10 renal; ACHN renal; CAKI-1 renal; A498 renal; CCRF-CEM leukemia; MOLT-4 leukemia.
Assay in all cases: NCI-60 one-dose screen, 48 h (100 = growth as untreated, 0 = no growth, -100 = all killed)
Details in all cases: 10 µM unless noted

Each structure is given as a SMILES string. Compounds without any hit were thinned out: in the full panel of roughly 83,000, 20% have a hit.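 Results are percent growth after 48 hours of single-concentration exposure. 100 means growth as in untreated cells, lower positive values show inhibition; negative values down to -100 show cell death.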 Values without a mark were called inactive. Calls of active or inactive are those of the source. Rule for the calls: active = growth percent below 10; inactive = the rest.

Regarding `O=C1OCC2=C1C(c1cccc(F)c1)c1cc3c(cc1N2CCO)OCO3` (stereo not given), the growth in the test on HCT-15 colon is 22.1%; with HT29 colon, 5.77% (active); in the test with SNB-75 CNS, 16.9%; in the test with SNB-19 CNS it was 32.9%; in the test with U251 CNS it was 21.7%; in the test with PC-3 prostate, 25.1%. Also, the growth was 22.8% in the test on SK-MEL-5 melanoma; 47.2% in the test with UACC-62 melanoma; 34.9% in the test with LOX IMVI melanoma; 59.5% in the test on SK-MEL-28 melanoma; 26% with SK-MEL-2 melanoma; 46.1% in the test with EKVX NSCLC. Moreover, the growth in the test with SN12C renal was 48.3%; in the test with UO-31 renal, 36.9%; in the test on TK-10 renal, 52.3%; in the test on ACHN renal, 34.5%; in the test on CAKI-1 renal, 23.8%; in the test on A498 renal, 3.08% (active). The growth is 7.3% (active) with CCRF-CEM leukemia and 25.6% with MOLT-4 leukemia.

For `COc1cc(/C=C2\CN(S(=O)(=O)c3ccc(C)cc3)C/C(=C\c3cc(CN4CCCCC4)c(O)c(OC)c3)C2=O)cc(CN2CCCCC2)c1O`, the growth is -86.1% (active) in the test on HCT-15 colon; -66.5% (active) with HT29 colon; -83.9% (active) in the test with SNB-75 CNS; -57.7% (active) in the test with SNB-19 CNS; -89.6% (active) with U251 CNS; -39.9% (active) with PC-3 prostate. For the same compound, the growth with SK-MEL-5 melanoma was -88.9% (active); in the test on UACC-62 melanoma, -63.5% (active); in the test with LOX IMVI melanoma, -74.5% (active); in the test on SK-MEL-28 melanoma, -85.8% (active); with SK-MEL-2 melanoma, -73.7% (active); in the test with EKVX NSCLC it was -81% (active). In addition, the growth in the test with SN12C renal is -76.5% (active); in the test on UO-31 renal, -89.1% (active); in the test with TK-10 renal, -93.4% (active); in the test with ACHN renal, -98.9% (active); in the test with CAKI-1 renal, -89% (active); with A498 renal, 90%. The growth was -6.3% (active) in the test with CCRF-CEM leukemia and -23.7% (active) with MOLT-4 leukemia.

Take `CNC(=O)c1cc(Oc2ccc3nc(NC(=O)Nc4ccc(Cl)c(Cl)c4)sc3c2)ccn1`: the growth in the test on HCT-15 colon is 55%; in the test on HT29 colon, 36.4%; in the test on SNB-75 CNS, -38.3% (active); with SNB-19 CNS, 74.9%; with U251 CNS, 24%; in the test on PC-3 prostate, -24.7% (active). The growth was 72.7% in the test on SK-MEL-5 melanoma; 75.8% in the test on UACC-62 melanoma; -91.9% (active) in the test on LOX IMVI melanoma; 41.4% in the test with SK-MEL-28 melanoma; 80.8% in the test with SK-MEL-2 melanoma; 8.47% (active) in the test on EKVX NSCLC. Also, the growth was 57.3% in the test with SN12C renal; 39.9% in the test on UO-31 renal; 66.3% in the test with TK-10 renal; 70% in the test with ACHN renal; 103% in the test with CAKI-1 renal; 93.6% with A498 renal. Also, the figures for the growth in the test with CCRF-CEM leukemia and in the test on MOLT-4 leukemia were 42.5% and 66.2%, respectively.

As for `COc1cccc(OC)c1Oc1c(-c2nc3ccccc3s2)c(C)nn1-c1ccccc1`, the growth is 51.7% in the test on HCT-15 colon; 71.2% in the test with HT29 colon; 74.8% in the test on SNB-75 CNS; 92.7% in the test with SNB-19 CNS; 84.8% in the test with U251 CNS; 51.1% in the test with PC-3 prostate. In addition, the growth with SK-MEL-5 melanoma was 73.7%; in the test with UACC-62 melanoma, 56.2%; with LOX IMVI melanoma, 62.9%; in the test with SK-MEL-28 melanoma, 106%; in the test on SK-MEL-2 melanoma it was 90.6%; in the test with EKVX NSCLC, 71.9%. The growth was 82.6% in the test on SN12C renal; 49.5% with UO-31 renal; 94.7% in the test with TK-10 renal; 72.8% in the test with ACHN renal; 44.9% in the test with CAKI-1 renal; 82.3% with A498 renal. The results for the growth with CCRF-CEM leukemia and with MOLT-4 leukemia were 62.9% and 51.2%, respectively.

For `C=CC1(C)C(O[Si](C)(C)C(C)(C)C)CC2C3OC(=O)NC31c1cccc3c1[C@H](C(=O)N3C)C2(C)C` (stereo not given in full), the growth with HCT-15 colon is 32.2%; in the test on HT29 colon, 57.2%; in the test with SNB-75 CNS, 74.4%; in the test on SNB-19 CNS it was 78.7%; in the test with U251 CNS, 67%; with PC-3 prostate, 10.6%. The growth in the test with SK-MEL-5 melanoma is 25.9%; in the test on UACC-62 melanoma, 29.4%; in the test with LOX IMVI melanoma, 63%; with SK-MEL-28 melanoma, 63.7%; with SK-MEL-2 melanoma, 66.9%; in the test with EKVX NSCLC, 44.2%. The growth in the test on SN12C renal was 50.2%; with UO-31 renal, 49.5%; with TK-10 renal, 71.3%; in the test with ACHN renal, 59.6%; in the test on CAKI-1 renal, 53.3%; in the test on A498 renal, 62.6%. Moreover, the growth in the test with CCRF-CEM leukemia is 47.1%; with MOLT-4 leukemia, 26%.

Regarding `Cc1cc(N2CCCCC2)nc(N2CCN(CC(=O)Nc3ccc4c(ccn4Cc4ccccc4)c3)CC2)n1`, the growth with HCT-15 colon is 48.1%; in the test on HT29 colon, 12.4%; in the test on SNB-75 CNS, 66.4%; in the test on SNB-19 CNS, 70%; in the test with U251 CNS it was 40.3%; in the test with PC-3 prostate, 38.7%. For the same compound, the growth in the test on SK-MEL-5 melanoma is 57.6%; in the test with UACC-62 melanoma it was 56.5%; in the test on LOX IMVI melanoma it was 60.7%; in the test on SK-MEL-28 melanoma it was 73.7%; in the test with SK-MEL-2 melanoma it was 65.6%; with EKVX NSCLC, 62.1%. Also, the growth in the test on SN12C renal is 64.2%; in the test on UO-31 renal it was 30%; in the test on TK-10 renal, 84%; in the test with ACHN renal it was 76.6%; in the test with CAKI-1 renal it was 56.3%; in the test with A498 renal, 8.63% (active). Also, the values for the growth in the test with CCRF-CEM leukemia and in the test on MOLT-4 leukemia were 64.5% and 52.6%, respectively.

For the compound `COc1ccc(C2=Nc3c(N)ncnc3NC(c3cccc(Nc4ccnc5cc(C(F)(F)F)ccc45)c3)C2)cc1` (stereo not given), the growth in the test on HCT-15 colon was 32.4%; in the test on HT29 colon, 42.6%; in the test on SNB-75 CNS it was 56.7%; in the test on SNB-19 CNS, 68.2%; with U251 CNS, 54.5%; with PC-3 prostate, 42.2%. Moreover, the growth was 51.8% in the test on SK-MEL-5 melanoma; 76.1% in the test on UACC-62 melanoma; 61.8% in the test on LOX IMVI melanoma; 84% with SK-MEL-28 melanoma; 73.7% in the test on SK-MEL-2 melanoma; 54% with EKVX NSCLC. For the same compound, the growth with SN12C renal was 63.9%; in the test with UO-31 renal, 45.2%; in the test with TK-10 renal it was 95.6%; with ACHN renal it was 78.8%; in the test on CAKI-1 renal, 61.5%; in the test with A498 renal, 65.2%. The growth is 42.4% in the test on CCRF-CEM leukemia and 19.7% with MOLT-4 leukemia.

For `CCN(CCO)CC(C)Nc1ccc([N+](=O)[O-])c2sc3ccccc3c(=O)c12` (stereo not given), the growth with HCT-15 colon was 27.2%; in the test with HT29 colon, 11.3%; in the test with SNB-75 CNS it was 36.4%; in the test with SNB-19 CNS, 43.2%; in the test with U251 CNS, 26.7%; in the test on PC-3 prostate it was 28.3%. The growth was 12.3% in the test with SK-MEL-5 melanoma; 29.8% in the test on UACC-62 melanoma; 16.2% in the test on LOX IMVI melanoma; 44.4% in the test with SK-MEL-28 melanoma; 36.6% in the test with SK-MEL-2 melanoma; 25.7% in the test on EKVX NSCLC. Also, the growth with SN12C renal was 28.2%; with UO-31 renal it was -15.6% (active); with TK-10 renal, 58.8%; with ACHN renal, 11.5%; in the test with CAKI-1 renal, -3.3% (active); with A498 renal it was 50.6%. The values for the growth in the test on CCRF-CEM leukemia and in the test with MOLT-4 leukemia were 35.6% and 17.3%, respectively.

(Values after PubChem BioAssay (NCI).)
